# Data taken from PubChem BioAssay AID492953 (The Scripps Research Institute Molecular Screening Center, 2010).
# Screen size: about 340,000 compounds; about 4,200 (1.2%) were called active.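 How the source made its calls: active means inhibition above the mean of all tested compounds plus 3 SD (cut at about 24% in these data); inactive means the rest.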 This excerpt belongs to a sample that is enriched for actives.
# Target: Platelet-activating factor acetylhydrolase IB subunit alpha2 (Homo sapiens) (UniProt P68402)
# Assay: PAFAH1B2 enzyme inhibitors, primary screen, biochemical, fluorescence polarization, human (AID 492953);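 further: 0% = enzyme with DMSO and 100% = wells lacking PAFAH1B2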
# Details: recombinant PAFAH1B2, FP-rhodamine activity probe, at 3.39 µM, active compounds read high
# Chain of Platelet-activating factor acetylhydrolase IB subunit alpha2 (Homo sapiens) (P68402 whole entry, looked up): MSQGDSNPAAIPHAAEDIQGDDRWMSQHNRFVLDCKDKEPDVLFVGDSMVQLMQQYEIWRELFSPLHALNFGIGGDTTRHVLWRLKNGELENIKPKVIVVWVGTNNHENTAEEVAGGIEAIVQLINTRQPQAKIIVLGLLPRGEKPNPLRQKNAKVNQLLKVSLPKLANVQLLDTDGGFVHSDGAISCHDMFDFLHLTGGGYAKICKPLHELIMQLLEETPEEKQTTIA
row,Structure (SMILES),inhibition
1,COc1ccc(CCNC(=O)c2ccc(NC(=O)CC3SC(N4CCCCC4)=NC3=O)cc2)cc1OC (stereo not given),1.09% (inactive)
2,CCCCNC(=O)CN1C(=O)NC(Cc2ccccc2)(Cc2ccccc2)C1=O,2.58% (inactive)
3,COc1cc(C(=O)Nc2cc(C(F)(F)F)ccc2-n2cncn2)cc(OC)c1OC,-1.88% (inactive)
4,CCCCNC(=O)N(O)C1N(/N=C/c2ccccc2O)C(=S)SC1(C)C (stereo not given),4.39% (inactive)
5,CC(C=Cc1ccccc1)=NNS(=O)(=O)c1ccc([N+](=O)[O-])cc1,6.62% (inactive)
6,CC1(C)Cc2ccccc2-c2[nH]c(=S)[nH]c(=O)c21,26.1% (active)
7,Cc1cc(=O)[nH]c(SCc2cccc(F)c2)n1,3.14% (inactive)
8,CCC(C(=O)OCC(=O)Nc1ccccc1-c1ccccc1)c1ccccc1 (stereo not given),7.25% (inactive)
9,O=C(NC(=O)c1ccc(Cl)c(Cl)c1)OC1CCS(=O)(=O)C1 (stereo not given),-3.52% (inactive)
10,O=C(NCCc1ccc(Cl)cc1Cl)c1cc([N+](=O)[O-])c[nH]c1=O,57% (active)
11,Cc1c(C)c2c(OCC(=O)N[C@@H](C(=O)O)c3ccccc3)cc3c(c2oc1=O)CCC(C)(C)O3,38% (active)
12,CC(NC(=S)Nc1ccc(S(N)(=O)=O)cc1)c1ccc2c(c1)OCO2 (stereo not given),27.8% (active)
13,CCCC1OC23CCCCC2C(C#N)(C#N)C1(C#N)C(=N)O3 (stereo not given),29.1% (active)
14,CCC(=O)Nc1nnc(S(=O)(=O)N(CC(C)C)c2ccccc2)s1,17.8% (inactive)
15,CCOC(=O)[C@H]1[C@H]2COc3ccccc3[C@@H]2N2C(=O)CN(Cc3ccccc3)C(=O)[C@@]12C,-3.13% (inactive)
16,CCn1c(SCC(=O)NC2CC2)nnc1-c1ccccn1,8.43% (inactive)
17,O=C(NCc1cccc(C(F)(F)F)c1)c1cccc(S(=O)(=O)N2CCN(Cc3ccccc3)CC2)c1,-9.49% (inactive)
18,CCCNC(=O)NC(=O)COC(=O)CC(NC(N)=O)c1ccc(Cl)cc1 (stereo not given),2.08% (inactive)
19,COc1cc(CNc2ncn[nH]2)ccc1OCc1ccccc1C,-0.89% (inactive)
20,CC(C)(C)c1cc(CN2CCN(CCC#N)CC2)cc(C(C)(C)C)c1O,1.53% (inactive)

row,Structure (SMILES),inhibition
1,CSc1ccc(S(=O)(=O)N2CCC(C(=O)NCCc3ccccc3)CC2)cc1,0.35% (inactive)
2,COc1ccc(CCn2nnnc2C(c2ccccc2)N2CCN(C)CC2)cc1OC (stereo not given),2.25% (inactive)
3,O=C(N/N=C/c1cccnc1)c1ccc(NC(=O)c2ccc(F)cc2)cc1,-2.15% (inactive)
4,O=C1CCC/C=C/C[C@@H](CC(=O)N(CCO)Cc2ccccc2)C(=O)NC[C@H](c2ccccc2)O1,-0.45% (inactive)
5,CCC(C)[C@H]1COCCS(=O)(=O)N1Cc1ccc(C)cc1 (stereo not given in full),7.04% (inactive)
6,COc1cc(C(=O)NCC2(c3ccccc3)CCCC2)ccc1OC(C)C,69.7% (active)
7,CCc1nnc(NC(=O)c2nc3nccc(C)n3n2)s1,7.37% (inactive)
8,CCOC(=O)N1CCN(c2c(NCCCN3CCCC(C)C3)c(=O)c2=O)CC1 (stereo not given),-3.22% (inactive)
9,CCN(CC)CCCC(C)n1c2nc(=O)[nH]c(=O)c-2nc2cc(Cl)ccc21 (stereo not given),26% (active)
10,O=C(Cn1cnc2ccccc21)Nc1ccccc1-c1ccccc1,5.45% (inactive)
11,O=C(O)CCn1cc(/C=C/C(=O)c2ccc(Cl)cc2)c(-c2cccc(Br)c2)n1,51.4% (active)
12,Cn1cc(C2OC(=O)c3ccccc32)c2ccccc21 (stereo not given),0.55% (inactive)
13,O=C(CSc1nc(C2CC2)nc2ccccc12)Nc1ccc2c(c1)OCCO2,38% (active)
14,COc1ccc(OCC(=O)NCCS(=O)(=O)N2CCN(c3ccc(F)cc3)CC2)cc1,-1.87% (inactive)
15,NS(=O)(=O)c1ccc(N=Nc2c(O)[nH]c3ccc(Br)cc23)cc1,11.8% (inactive)
16,CN1C(c2ccc(F)cc2)=CS/C1=C(/C#N)c1nnc2n1-c1ccccc1SC2,2.85% (inactive)
17,Cc1ccc(-c2nc(CSCC(=O)NC3CCN(Cc4ccccc4)CC3)c(C)o2)cc1,3.88% (inactive)
18,O=C(O)c1ccc(NN=CC2=C(N3CCOCC3)/C(=C/c3ccccc3)CC2)cc1,-2.37% (inactive)
19,COc1ccc(CC(=O)Nc2nc(-c3ccc(F)c(F)c3)cs2)cc1OC,4.28% (inactive)
20,CC(=O)NC1=NC(=O)CS1,-3.07% (inactive)

row,Structure (SMILES),inhibition
1,Oc1cc2c(cc1O)CN(C(=S)NCCc1ccc(Cl)cc1)CCC2,63.6% (active)
2,CCc1ccc(NC(=O)CN2C(=O)CSC2=O)cc1,4.64% (inactive)
3,CC(=O)CC(CC(=O)NC1CCCCC1)c1ccccc1 (stereo not given),5.22% (inactive)
4,C[C@@H](NC(=O)[C@@H]1Cc2ccccc2CN1)C(=O)NC1CCCC1,1.64% (inactive)
5,O=C(O)c1ccc(-n2cccc2)cc1O,4.37% (inactive)
6,Cc1ccc(CCN2CC(C(=O)NCCc3ccccc3)CC2=O)cc1 (stereo not given),7.51% (inactive)
7,CC1CN(Cc2ccccc2)C(=S)NC1=O (stereo not given),29.8% (active)
8,CN1C(C)(C)CC(NC(=O)CCC(=O)NC2CC(C)(C)N(C)C(C)(C)C2)CC1(C)C,2.28% (inactive)
9,CSCc1cc(N2CCOCC2)nc(SCc2ccc(Cl)cc2Cl)n1,10.7% (inactive)
10,C=CCC[C@H](Cc1ccc(F)cc1)C(=O)OC[C@@H](NC(=O)[C@@H](CC=C)CC(=O)N[C@H](CO)Cc1ccccc1)C(C)(C)C,13.2% (inactive)
11,CCN(CC)CCn1c2ccc(Cl)cc2c2nc(C)sc21,-5.01% (inactive)
12,CCN(CC(=O)Nc1c(F)cccc1F)C(=O)c1ccc(-c2ccccc2)cc1,3.05% (inactive)
13,Cc1ccc(S(=O)(=O)NCCC(c2ccccc2)c2ccccc2)cc1C(=O)O,29% (active)
14,O=C(NCCc1c[nH]c2ccccc12)c1cc2ccccc2oc1=O,6.1% (inactive)
15,CCc1nn(CC(=O)N2CCN(c3cc(C)ccc3C)CC2)c(=O)c2cc3occc3n12,2.35% (inactive)
16,CC1CCN(S(=O)(=O)c2ccc(S(=O)(=O)NCc3ccco3)cc2)CC1,29.6% (active)
17,COC(=O)[C@@]1(C)[C@H]2C(=O)N(Cc3ccccc3)C(=O)[C@H]2[C@H]2CN=C(SCC3CC3)N21,2.74% (inactive)
18,CC(=O)c1sc(NC(=O)CCN2C(=O)C3CC=CCC3C2=O)nc1-c1ccccc1 (stereo not given),-3.33% (inactive)
19,NS(=O)(=O)c1ccccc1NC(=O)c1c(O)c2ccccc2[nH]c1=O,2.89% (inactive)
20,COc1ccc(CN2CCN(C(=O)c3cc(C4CC4)nn3-c3ccccc3)CC2)cc1F,2.17% (inactive)
